40 compounds from PubChem BioAssay (NCI) can be followed below.

About 83,000 compounds went through this panel and 20% of them were active in at least one assay; those are over-represented in the sample as a whole.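 Compound tested at a single concentration for 48 hours in 96-well plates; a percent growth value below 10 was scored as active.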 Values without a mark were called inactive. The source made the active and inactive calls.

The experiment concerns COLO 205 colon. The experiment can be described thus: NCI-60 one-dose screen, 48 h (100 = growth as untreated, 0 = no growth, -100 = all killed). The settings on record: 10 µM unless noted. As to the method: Cells are grown in 96 well plates and exposed to the test compound for 48 hours. Compounds are tested at a single concentration, which is 10^-5 M for most compounds. The reported endpoint is percent growth (GI% or GIPRCNT), where numbers from 0 - 100% represent growth inhibition, and numbers from -100% - 0 represent cell death. For example, a value of 40 represents 60% growth inhibition. A value of 0 means no net growth occurred over the course of the experiment. A value of -40 indicates 40% of cells at the beginning of the experiment died by the end of the experiment. A value of -100 means all cells are dead at the end of the experiment.
NCI-60 Human Tumor Cell Lines Screen was performed using the standard one-dose NCI protocol, which is described in more detail at https://dtp.cancer.gov/discovery_development/nci-60/default.htm.
Compounds with GIPRCNT values below 10 were considered active. Activity score was based on GIPRCNT using the following formula: […]
Score is 0 for GIPRCNT values of 100 or above, 50 for GIPRCNT values of 0, and 100 for GIPRCNT values of -100.
For the compound `O=c1c(CNc2ccc(S(=O)(=O)Nc3nccs3)cc2)coc2ccccc12`, the growth was 119%.

As to `CCN1CCN(C(=O)[C@]23CCC(C)(C)C[C@@H]2C2=CC[C@@H]4[C@@]5(C)C/C(=C/c6cccnc6)C(=O)C(C)(C)[C@@H]5CC[C@@]4(C)[C@]2(C)CC3)CC1`, the growth was 25.9%.

In the case of `Cc1nn2c(-c3nc4cc(Cl)c(Cl)cc4[nH]3)c(-c3ccc(F)cc3)nc2s1`, the growth is 17.7%.

For the compound `COc1ccc(/C=C2\N=C(c3ccccc3)N(c3cc(OC)c(OC)cc3C(=O)N3N=C(C)CC3=O)C2=O)cc1`, the growth is 112%.

For the compound `OCC12CCCC(CO)(COC1)C2O` (stereo not given), the growth was 107%.

As to `c1cc(N2CCCC2)c2nc(-c3[nH]ncc3Nc3ncnc4[nH]ccc34)[nH]c2c1`, the growth was -65.9% (active).

For the compound `CN(C)c1ccc(-c2ccc(-c3ccc(C(=N)N)c(F)c3)s2)cc1`, the growth is -74.7% (active).

Take `CCCCC[C@H]1C/C=C2/C(=O)C(Cl)=C[C@@H]2C/C=C\CCCC(=O)O1`: the growth is -63.1% (active).

With `Oc1ccc(CCC2CCCC(CCc3ccc(OCCF)cc3)N2)cc1` (stereo not given), the growth was 97.2%.

For `Cc1cccc(C)c1NC(=O)CSC(=S)N1CCCCC1`, the growth is 109%.

As to `COc1ccc(C(=O)/C=C/c2cc(-c3cc(OC)c(OC)c(OC)c3)n[nH]2)cc1OC`, the growth was -65.7% (active).

In the case of `CCN1CCN(c2nc(C)cc(N(CCCNc3ccnc4cc(Cl)ccc34)Cc3ccco3)n2)CC1`, the growth is -21.2% (active).

As to `O=c1[nH]c(=S)[nH]c2nc[nH]c12`, the growth is 123%.

In the case of `O=C1C(=O)c2ccccc2C(O)=C1CCCc1ccc(C2CCCCC2)cc1`, the growth is 42.6%.

Consider `COc1ccc(NC(=O)c2ccc3c(c2)nc(-c2cc4ccccc4[nH]c2=O)n3-c2cc(C(C)(C)C)[nH]n2)cc1`, for which the growth is 96.4%.

In the case of `COc1cc(OC)c2c(c1)c1nc3cc(C)c(C)cc3nc1n2CCN(C)C`, the growth was 74.9%.

`COc1ccc2c(c1)c(-c1nc(-c3c[nH]c4ncccc34)cs1)cn2C`: the growth is 83.7%.

Consider `COC(=O)CNc1nc(N(C)O)nc(N(C)O)n1`, for which the growth was 12.7%.

With `CC(C)=CCC[C@](C)(O)[C@H]1CC[C@]2(C)[C@@H]1CC[C@@H]1[C@@]3(C)C/C(=C/c4ccc(Br)cc4)C(=O)C(C)(C)[C@@H]3CC[C@]12C`, the growth was 99.1%.

Consider `CCC(=O)c1c(C)[nH]c(C)c1C`, for which the growth is 89.4%.

With `COc1ccc(/C=C(\C#N)c2cc3ccccc3n2C(C)=O)cc1`, the growth is 97.3%.

Take `Nc1c(C(=O)Nc2c(Cl)cccc2Cl)sc2nc3c(cc12)C(=O)CCC3`: the growth was 7.4% (active).

On to `CC(C)=CCC/C(C)=C/CC/C(C)=C/CSC[C@H](NC(=O)CCCCCN1CCN(C)CC1)C(=O)NC1CCCCCC1`, for which the growth is -71% (active).

As for `CCCCC[C@H]1CC=C2C(=O)C=C[C@@H]2CC=CCCCC(=O)O[C@@H](CCCCC)CC=C2C(=O)C=C[C@@H]2CC=CCCCC(=O)O[C@@H](CCCCC)CC=C2C(=O)C=C[C@@H]2CC=CCCCC(=O)O1`, the growth was -30.7% [8.75 µM] (active).

Consider `CC(C)(C)c1ccc(OCCCCCCCN2CCNCC2)cc1`, for which the growth is -60.9% (active).

`COc1ccc(O)c(-c2cc(-c3ccc(Cl)cc3)c(C#N)c(=O)[nH]2)c1`: the growth is 95.2%.

Regarding `CCCCN1CCCCn2c1nc1c2c(=O)n(C)c(=O)n1C`, the growth is 114%.

For `O=c1c(CNc2ccc(S(=O)(=O)Nc3ncccn3)cc2)coc2ccccc12`, the growth is 105%.

On to `CN(C)CCCCC(C(=O)CBr)(c1ccccc1)c1ccccc1`, for which the growth is -76% (active).

As for `CC1(C)CC[C@]2(CO)CC[C@]3(C)C(=CC[C@@H]4[C@@]5(C)CC[C@H](NCO)C(C)(C)[C@@H]5CC[C@]43C)[C@@H]2C1`, the growth was -71.5% (active).

`Cc1cc(N2CCCCC2)nc(N(CCCNc2ccnc3cc(Cl)ccc23)Cc2ccco2)n1`: the growth is -35.3% (active).

On to `N#CC1=C(N)Oc2c(c(N)nn2-c2ccccc2)C1c1ccc(Cl)cc1` (stereo not given), for which the growth is 106%.

As for `C/C(=N\NC(=O)C(C)SC(C)C(=O)N/N=C(\C)c1cccnc1)c1cccnc1` (stereo not given), the growth was 107%.

For the compound `C(=C\c1c[nH]c2ccccc12)/c1ccc2ccccc2n1`, the growth was 84.4%.

As to `O=C(O)c1cccc2c1C(=O)N(c1ccc3c(c1)Cc1ccccc1-3)C2=O`, the growth is 121%.

As to `Cc1cc(N2CCCC2)nc(N(CCNc2ccnc3cc(Cl)ccc23)Cc2ccco2)n1`, the growth was 15.9%.

Turning to `O=C1Nc2ccccc2/C1=C/c1cn(CCCn2c3ccccc3c(=O)c3ccccc32)c2ccccc12`, the growth is 88.6%.

In the case of `COc1cccc(NC(=O)c2sc3nc4c(cc3c2N)C(=O)CCC4)c1`, the growth is 0.646% (active).

For `COc1ccc2c(c1)c1nc3cc(C)c(C)cc3nc1n2CCN(C)C`, the growth was -23.8% (active).

Take `COc1ccc2[nH]cc(-c3nc(-c4c[nH]c5ncccc45)cs3)c2c1`: the growth is -10.2% (active).
